Source: PubChem BioAssay (National Center for Advancing Translational Sciences (NCATS))
BAZ2B inh: inhibitors of human BAZ2B bromodomain | Q9UIF8 | AlphaScreen BAZ2B-H3K14Ac peptide displacement | Potency, µM (highest dose often 114 µM), for the others: at the highest dose activity change, negative = inhibition, actives largely listed as inhibitors | 360,000 tested, 4.4% active | AID 504333; note: % is set by controls: 0 for no effect and ±100 for the full control effect; nearly all actives have a fitted effect of over 60% in size
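BAZ2B (50 nM) with biotin-H3(5-23)K14Ac peptide (50 nM) in PBS pH 7.4, 0.01% Tween-20, preformed 30 min, then compound 30 min at room temperature; top concentration 110uM. AlphaScreen streptavidin donor/nickel chelate acceptor beads (10 ug/mL final), 20 min dark, signal read.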
GLS inh: blocks human kidney-isoform glutaminase activity. 410,000 tested, 0.21% active. Potency, µM (top dose mostly 45.5 µM), for inactives: at the top dose activity change, negative = inhibition, most hits filed as inhibitors. GLS enzymatic activity, qHTS titration; note: % is set by controls: 0 for no effect and ±100 for the full control effect
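Human kidney-isoform GLS in 45 mM KH2PO4 pH 8.2, 0.02% Tween-20, with compound, started with 1mM L-Glutamine (added stock). Glutamate oxidase/HRP/Amplex red coupled fluorescence read at start and after 30 min at RT.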
JMJD2A Tudor inh: JMJD2A Tudor domain (human) inhibition. O75164. AID 504339. AlphaScreen JMJD2A-Tudor / H3K4me3 peptide binding. Potency, µM (series often up to 114 µM), without a hit: at the top dose activity change, negative = inhibition, hits mostly inhibitors. 390,000 tested, 4.4% active; note: % is set by controls: 0 for no effect and ±100 for the full control effect; nearly all actives have a fitted effect of over 50% in size
G9a inh: inhibitors of human histone lysine methyltransferase G9a | Potency, µM (titrated, usually from 102 µM), for inactives: top-dose activity, negative = inhibition, usual class: inhibitors | AID 504332 | Q96KQ7 | G9a H3K9 monomethylation, AlphaScreen, 2 h | 350,000 tested, 8.8% active; note: % is set by controls: 0 for no effect and ±100 for the full control effect; nearly all actives have a fitted effect of over 75% in size
Target sequence (Q96KQ7 913-1193 limits assumed): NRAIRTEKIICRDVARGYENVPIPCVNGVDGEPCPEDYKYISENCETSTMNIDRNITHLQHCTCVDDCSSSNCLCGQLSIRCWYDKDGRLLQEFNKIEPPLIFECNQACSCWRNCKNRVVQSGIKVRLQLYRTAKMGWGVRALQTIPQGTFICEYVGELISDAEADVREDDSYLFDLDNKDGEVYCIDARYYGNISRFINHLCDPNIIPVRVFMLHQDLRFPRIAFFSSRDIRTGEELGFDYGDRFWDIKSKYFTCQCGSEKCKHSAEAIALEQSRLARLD
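G9a (20 nM) preincubated 15 min RT with compounds, then 500 nM biotinylated H3K9 peptide and 20 uM SAM added; 2 h RT reaction. Monomethyl-H3K9 product detected by AlphaScreen with anti-H3K9me1 antibody, streptavidin donor and anti-rabbit IgG acceptor beads.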
HP1b chromo inh: blocks HP1-beta chromodomain binding to methylated histone tails | P83916 | AlphaScreen HP1-beta / biotin-H3K9me3 peptide binding | Potency, µM (doses to about 114 µM), inactives show at the highest dose activity change, negative = inhibition, actives largely listed as inhibitors | 390,000 tested, 0.56% active | AID 540317; note: nearly all actives have a fitted effect of over 70% in size
Target sequence (P83916 whole entry, looked up): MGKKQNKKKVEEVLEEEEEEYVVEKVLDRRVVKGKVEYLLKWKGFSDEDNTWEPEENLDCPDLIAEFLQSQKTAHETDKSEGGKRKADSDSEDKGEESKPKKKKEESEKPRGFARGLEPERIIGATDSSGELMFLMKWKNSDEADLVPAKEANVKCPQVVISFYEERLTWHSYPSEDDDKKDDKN
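Compound inhibition of the preformed complex between 50 nM HP1-beta and 50 nM biotinylated H3K9me3 peptide was read by AlphaScreen. Buffer was PBS pH 7.4 with 0.01% Tween-20. Incubations ran 30 min at room temperature, with 10 ug/mL donor/acceptor beads.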
Starred values were filed as active, the others as inactive; u = inconclusive; x = no result given; [ ] = remark or other dose. An excerpt weighted towards active compounds, which were near 10% of everything screened. Calls come from the whole dose curve; as a rule, active = well fitted curve in the direction sought with a large enough effect; inconclusive = small, poorly fitted or top-dose-only effect, or another doubt; inactive = no such curve, though single readings can be large; an effect the other way counts as inactive or inconclusive. Potency is the fitted concentration of half-maximal effect.

SMILES | BAZ2B inh | GLS inh | JMJD2A Tudor inh | G9a inh | HP1b chromo inh
CCOc1ccc(/C=C2\SC(=S)N(Nc3ccccc3)C2=O)cc1OC | u | 6% | u | 7.1µM* | -19%
COc1ccc(CCNC(=O)Cn2c(=O)n(-c3cc(OC)c(OC)c(OC)c3)c(=O)c3ccccc32)cc1OC | 3% | 11% | -14% | -8%[59 µM] | 6%
Cc1ccc2[nH]c(O)c(N=NC(=O)c3ccc(NS(=O)(=O)c4cccs4)cc3)c2c1 | -37% | -1% | u | 6%[12.7 µM] | 23%
Cc1ccc(SCC(=O)n2nc(C)cc2C)cc1 | -4% | -10% | -15% | -2%[59 µM] | 20%
O=C(Oc1ccc(Cl)c2cccnc12)c1cccnc1 | 56µM* | 0% | -26% | 1% | 45%
CC1CN(CCOc2ccc([N+](=O)[O-])cc2)CC(C)O1 (stereo unspecified) | u | -2% | 6.3µM* | 2.5µM* | u
CCc1ccc(CNC(=O)CN2C(=O)CSc3c2c(C)nn3-c2ccccc2)cc1 | -19% | -7% | -10% | 12%[59 µM] | 8%
C/C(=N/NS(=O)(=O)c1cc(C)ccc1C)c1ccc2c(c1)OCO2 | -25% | 7% | -18% | 9% | 23%
COc1ccc(NC(=O)CN(c2ccc(F)cc2)S(=O)(=O)c2ccccc2)c(OC)c1 | u | -1% | -32% | 16% | 33%
CC(C)(O)C(=O)N=Nc1c(O)[nH]c2ccccc12 | -4% | 5% | -5%[11.4 µM] | -10%[12.7 µM] | 31%
Cc1ccc(NC(=O)CSc2nc(-c3ccco3)nc3cc(=O)[nH]n23)cc1C | 40µM* | -23% | -34% | u | 28%
CC1=C(C(=O)Nc2ccc(Cl)cc2)C(c2cccs2)n2nc(SCc3cccc(C)c3)nc2N1 (stereo unspecified) | 3% | 6% | -4% | 9%[59 µM] | 37%
COc1ccccc1N1CCN(C(=S)Nc2ccc3nc(N4CCOCC4)cc(C)c3c2)CC1 | x | u | u | 56µM* | u
COc1ccccc1Nc1nc(N)nc(CN2CCCCCC2)n1 | 13µM* | 10% | -17%[11.4 µM] | u | 16%
CN(CCOc1ccc(Cl)cc1)CC(O)c1ccccc1 (stereo unspecified) | 20µM* | 11% | 1.1µM* | 3.5µM* | 71µM*
Cc1csc2nc(COC(=O)c3cccc(NC(=O)c4cccc(Cl)c4)c3)cc(=O)n12 | -3% | -2% | -23% | 11%[59 µM] | 26%
CCOc1ccc(CC(=O)OCN2C(=O)c3ccccc3C2=O)cc1 | -3% | 6% | -3% | 40µM* | 23%
COc1cc(OC)cc(C2=Cc3ccc(OC)cc3C(CC(C)=O)N2c2ccc(C#CCCO)cc2)c1 (stereo unspecified) | x | 12% | x | x | x
Cc1[nH]c(=S)[nH]c(=O)c1CCCO | -16% | -3% | -7% | 71µM* | 24%
O=[N+]([O-])c1ccc(-c2nc(-c3cccs3)c(-c3cccs3)[nH]2)cc1 | -4% | -18% | 20µM* | x | u
CCN1CCN(Cc2c(C(=O)N/N=C(\C)c3ccc(Cl)c(Cl)c3)nnn2-c2nonc2N)CC1 | -34% | x | x | 45µM* | x
N#CCCN(Cc1cccnc1)C(=O)Nc1ccccc1 | 5% | -2% | -26% | -18%[12.7 µM] | 9%
CCOC(=O)CCSc1nc(N2CCOCC2)c2c(c1C#N)CC(C)(C)OC2 | 8% | -6% | 8% | 35µM* | -22%
COc1ccc(N2Cc3cccc(C(=O)NC(C)CCc4ccco4)c3C2=O)cc1 (stereo unspecified) | 35µM* | 0% | 45µM* | u | u
COc1ccc(CC(=O)Nc2nc(OCC(F)(F)F)cnc2-c2ccc(Cl)cc2Cl)cc1 | x | -19% | x | x | x
SMILES | BAZ2B inh | GLS inh | JMJD2A Tudor inh | G9a inh | HP1b chromo inh
COc1ccc(C2CC(c3ccccc3)=NN2C(=O)CCC(=O)O)cc1 (stereo unspecified) | -3% | 10% | -20% | x | 49%
CCc1cccc(NC(=O)C(c2ccccc2)N2Cc3ccccc3C2=O)c1 (stereo unspecified) | -19% | -3% | -24% | -7%[59 µM] | -7%
CN(C)c1oc(-c2ccc(OCc3ccccc3)cc2)nc1C#N | u | -1% | u | 11µM* | u
CCOc1ccc(NC(=O)CN(C)S(=O)(=O)c2ccc3[nH]c4c(c3c2)CCCC4)cc1 | u | 1% | u | 10µM* | -37%
CCCN(CCC)CCNC(=O)Cn1cnc2sc(C)c(S(=O)(=O)N3CCN(c4ccccc4OC)CC3)c2c1=O | 2% | 16% | -15% | -2%[59 µM] | -4%
O=C(Cc1ccc(F)cc1)OCN1C(=O)c2ccccc2C1=O | 79µM* | 0% | -9% | 28µM* | 46%
O=C(O)C1Cc2ccccc2CN1C(=O)CCl (stereo unspecified) | x | 2% | u | 8.9µM* | 14%
CCOc1cc2sc(N3CCC(C(=O)Nc4ccccc4Cl)CC3)nc2cc1Br | 4% | 1% | -10% | -4%[59 µM] | 14%
CCN(CC)CCOC(=O)c1cccnc1 | x | -2% | x | -26%[12.7 µM] | x
O=C(NNC(=S)NCc1ccco1)c1cccs1 | -4% | 14% | u | u | 13%
Cc1c(OCC(=O)NCc2ccccn2)ccc2c3c(c(=O)oc12)CCCC3 | -13% | -10% | 50µM* | u | 14%[57 µM]
CCC(C)NCCCOc1cc(Cl)ccc1Cl (stereo unspecified) | 50µM* | -7% | 2.5µM* | 7.9µM* | u
COc1ccc(NC(=O)CN(C)S(=O)(=O)c2ccc3c(c2)CC(C)N3C(C)=O)cc1OC (stereo unspecified) | -12% | -5% | -9% | 6%[0.501 µM] | 28%
Cc1cc(C)c(-n2c(C)cc(/C=C3/NC(=O)NC3=O)c2C)c(C)c1 | 50µM* | 4% | u | u | u
CC(=O)Nc1ccc(S(=O)(=O)Nc2cccn(Cc3ccc(C)cc3)c2=O)cc1 | -8% | 1% | -29% | 3% | 4%
COc1ccc(NC(=O)NCCc2c[nH]c3ccccc23)c(OC)c1 | u | 0% | -24% | -19% | 3%
Cc1c(Br)c(O)c(Br)c(O)c1/C=N/n1c(-c2ccccc2)n[nH]c1=S | -38% | u | 25µM* | 0.79µM* | u
O=Cc1ccc(C(=O)OCC(=O)N2CCCC2)cc1 | 11% | -1% | 5% | 18% | 29%
O=S(=O)(Nc1nc2ccccc2nc1Nc1cccc(S(=O)(=O)N2CCCCC2)c1)c1ccccc1 | -7% | 0% | -15% | u | 27%
CCN1CCCC1CN(Cc1cc2cc(C)cc(C)c2[nH]c1=O)C(=O)Nc1ccccc1OC (stereo unspecified) | -11% | -4% | -13% | 50µM* | 13%
O=S(=O)(Cc1ccccc1)N1CCN(Cc2c(F)cccc2Cl)CC1 | -2% | -2% | 0% | 35µM* | 23%
CCOC(=O)C1=C(C)N(c2ccccc2)C(=O)C1 | 9% | 4% | -4% | 5%[59 µM] | -4%
